Source: the supplement of paper PMC11732987, “Enantioselective OTUD7B fragment discovery through chemoproteomics screening and high-throughput optimisation” (Communications Chemistry, 2025)

Key:
Assay in all cases: log2 ratio of Biotin-Ahx-Ub-VS probe labelling (fragment/DMSO); higher = less target engagement (more negative = stronger competition), active = hit call of the paper (q ≤ 0.05, log2 ratio ≤ -1)
Conditions in all cases: compound concentration: 200 uM; treatment time: 3 h
[1] = biological target: T1, USP19 (UniProt O94966)
T1 sequence (whole entry): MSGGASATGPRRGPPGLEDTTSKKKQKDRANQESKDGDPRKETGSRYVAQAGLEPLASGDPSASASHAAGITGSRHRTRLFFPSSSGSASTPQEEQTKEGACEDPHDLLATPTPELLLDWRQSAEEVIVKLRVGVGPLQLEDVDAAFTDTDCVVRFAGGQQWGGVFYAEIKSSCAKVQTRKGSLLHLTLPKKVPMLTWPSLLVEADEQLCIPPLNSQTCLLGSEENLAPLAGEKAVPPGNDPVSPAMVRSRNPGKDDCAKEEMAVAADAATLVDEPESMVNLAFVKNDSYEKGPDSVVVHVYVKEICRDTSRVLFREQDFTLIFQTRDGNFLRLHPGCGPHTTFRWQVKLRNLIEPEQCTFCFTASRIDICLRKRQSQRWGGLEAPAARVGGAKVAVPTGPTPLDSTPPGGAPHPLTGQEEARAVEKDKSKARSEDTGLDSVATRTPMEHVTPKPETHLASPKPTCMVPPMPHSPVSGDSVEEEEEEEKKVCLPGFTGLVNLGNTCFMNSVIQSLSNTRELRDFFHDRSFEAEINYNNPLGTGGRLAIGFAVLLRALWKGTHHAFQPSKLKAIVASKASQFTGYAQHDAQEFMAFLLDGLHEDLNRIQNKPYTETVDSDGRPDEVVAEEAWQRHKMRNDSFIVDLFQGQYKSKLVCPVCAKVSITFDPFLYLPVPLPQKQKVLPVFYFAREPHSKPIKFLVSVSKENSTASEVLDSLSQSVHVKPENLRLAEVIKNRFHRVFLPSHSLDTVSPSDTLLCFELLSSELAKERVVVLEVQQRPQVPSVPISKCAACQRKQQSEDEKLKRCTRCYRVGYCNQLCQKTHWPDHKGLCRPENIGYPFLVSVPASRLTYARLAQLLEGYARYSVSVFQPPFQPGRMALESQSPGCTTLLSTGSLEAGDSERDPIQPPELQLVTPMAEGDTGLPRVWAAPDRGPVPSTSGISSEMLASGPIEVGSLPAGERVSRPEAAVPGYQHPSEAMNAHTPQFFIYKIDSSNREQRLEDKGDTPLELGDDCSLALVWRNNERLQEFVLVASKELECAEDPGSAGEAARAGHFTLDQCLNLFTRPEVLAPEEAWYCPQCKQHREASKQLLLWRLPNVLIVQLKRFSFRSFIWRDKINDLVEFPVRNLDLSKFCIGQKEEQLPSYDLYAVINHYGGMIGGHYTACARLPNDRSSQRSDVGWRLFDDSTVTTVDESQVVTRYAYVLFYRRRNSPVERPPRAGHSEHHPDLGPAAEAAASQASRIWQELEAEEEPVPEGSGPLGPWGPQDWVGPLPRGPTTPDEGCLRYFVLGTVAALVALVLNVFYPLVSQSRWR
Summary of the method: (§1)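 Labelled DUBs were enriched with NeutrAvidin, digested with LysC and trypsin, and run by diaPASEF LC-MS/MS. The labelling used Biotin-Ahx-Ub-VS at 0.5 µM final for 1 h on HEK293T lysate (495 µg per sample) previously treated in triplicate with fragment at 200 µM or vehicle for 3 h. Values are average log2 fragment/vehicle ratios by unpaired t-test on global-median-normalised Spectronaut quantities of proteins with ≥2 unique peptides.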

[2] = biological target: T2, USP22 (UniProt Q9UPT9)
T2 sequence (whole entry): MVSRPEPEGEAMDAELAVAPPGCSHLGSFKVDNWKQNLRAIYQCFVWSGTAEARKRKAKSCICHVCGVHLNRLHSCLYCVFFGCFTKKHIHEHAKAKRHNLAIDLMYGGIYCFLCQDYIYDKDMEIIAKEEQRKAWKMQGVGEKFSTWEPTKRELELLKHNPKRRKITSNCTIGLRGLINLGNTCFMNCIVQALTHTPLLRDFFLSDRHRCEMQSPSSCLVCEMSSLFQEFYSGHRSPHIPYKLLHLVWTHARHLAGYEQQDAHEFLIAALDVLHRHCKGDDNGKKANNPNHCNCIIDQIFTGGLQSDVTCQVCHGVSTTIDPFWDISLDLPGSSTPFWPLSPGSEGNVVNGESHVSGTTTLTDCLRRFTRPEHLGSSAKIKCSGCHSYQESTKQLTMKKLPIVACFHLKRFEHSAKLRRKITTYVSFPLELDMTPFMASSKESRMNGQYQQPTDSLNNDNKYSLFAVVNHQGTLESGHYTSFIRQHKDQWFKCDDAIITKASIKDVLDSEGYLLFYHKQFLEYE
Summary of the method: as §1

[3] = biological target: USP24 (UniProt Q9UPU5)
Summary of the method: as §1

[4] = biological target: T3, USP25 (UniProt Q9UHP3)
T3 sequence (whole entry): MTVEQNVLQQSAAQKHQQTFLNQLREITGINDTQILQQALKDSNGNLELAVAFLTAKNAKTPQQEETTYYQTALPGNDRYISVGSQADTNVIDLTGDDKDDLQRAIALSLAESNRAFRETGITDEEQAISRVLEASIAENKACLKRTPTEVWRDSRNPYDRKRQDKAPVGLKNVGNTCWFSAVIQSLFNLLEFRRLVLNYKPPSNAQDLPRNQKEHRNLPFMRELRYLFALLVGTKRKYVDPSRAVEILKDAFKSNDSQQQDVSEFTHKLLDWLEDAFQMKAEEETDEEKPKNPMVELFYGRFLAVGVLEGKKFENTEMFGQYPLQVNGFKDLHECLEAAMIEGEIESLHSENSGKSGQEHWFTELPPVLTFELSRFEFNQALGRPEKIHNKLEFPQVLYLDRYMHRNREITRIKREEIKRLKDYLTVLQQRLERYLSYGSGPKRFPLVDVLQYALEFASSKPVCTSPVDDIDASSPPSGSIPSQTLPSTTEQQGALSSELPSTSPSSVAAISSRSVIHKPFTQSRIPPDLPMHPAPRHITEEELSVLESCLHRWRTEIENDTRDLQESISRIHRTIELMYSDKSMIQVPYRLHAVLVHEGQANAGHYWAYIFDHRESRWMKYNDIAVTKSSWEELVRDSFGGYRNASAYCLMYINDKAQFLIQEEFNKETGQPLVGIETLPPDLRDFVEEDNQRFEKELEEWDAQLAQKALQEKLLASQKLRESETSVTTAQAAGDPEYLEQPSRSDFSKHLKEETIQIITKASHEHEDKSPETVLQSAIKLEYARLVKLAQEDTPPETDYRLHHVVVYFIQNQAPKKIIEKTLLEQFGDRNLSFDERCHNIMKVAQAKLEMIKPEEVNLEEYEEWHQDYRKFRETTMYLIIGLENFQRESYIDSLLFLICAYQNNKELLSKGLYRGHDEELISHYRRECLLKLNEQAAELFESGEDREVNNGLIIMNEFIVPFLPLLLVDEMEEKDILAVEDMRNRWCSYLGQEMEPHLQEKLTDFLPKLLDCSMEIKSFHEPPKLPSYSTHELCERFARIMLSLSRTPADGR
Summary of the method: as §1

[5] = biological target: T4, USP28 (UniProt Q96RU2)
T4 sequence (whole entry): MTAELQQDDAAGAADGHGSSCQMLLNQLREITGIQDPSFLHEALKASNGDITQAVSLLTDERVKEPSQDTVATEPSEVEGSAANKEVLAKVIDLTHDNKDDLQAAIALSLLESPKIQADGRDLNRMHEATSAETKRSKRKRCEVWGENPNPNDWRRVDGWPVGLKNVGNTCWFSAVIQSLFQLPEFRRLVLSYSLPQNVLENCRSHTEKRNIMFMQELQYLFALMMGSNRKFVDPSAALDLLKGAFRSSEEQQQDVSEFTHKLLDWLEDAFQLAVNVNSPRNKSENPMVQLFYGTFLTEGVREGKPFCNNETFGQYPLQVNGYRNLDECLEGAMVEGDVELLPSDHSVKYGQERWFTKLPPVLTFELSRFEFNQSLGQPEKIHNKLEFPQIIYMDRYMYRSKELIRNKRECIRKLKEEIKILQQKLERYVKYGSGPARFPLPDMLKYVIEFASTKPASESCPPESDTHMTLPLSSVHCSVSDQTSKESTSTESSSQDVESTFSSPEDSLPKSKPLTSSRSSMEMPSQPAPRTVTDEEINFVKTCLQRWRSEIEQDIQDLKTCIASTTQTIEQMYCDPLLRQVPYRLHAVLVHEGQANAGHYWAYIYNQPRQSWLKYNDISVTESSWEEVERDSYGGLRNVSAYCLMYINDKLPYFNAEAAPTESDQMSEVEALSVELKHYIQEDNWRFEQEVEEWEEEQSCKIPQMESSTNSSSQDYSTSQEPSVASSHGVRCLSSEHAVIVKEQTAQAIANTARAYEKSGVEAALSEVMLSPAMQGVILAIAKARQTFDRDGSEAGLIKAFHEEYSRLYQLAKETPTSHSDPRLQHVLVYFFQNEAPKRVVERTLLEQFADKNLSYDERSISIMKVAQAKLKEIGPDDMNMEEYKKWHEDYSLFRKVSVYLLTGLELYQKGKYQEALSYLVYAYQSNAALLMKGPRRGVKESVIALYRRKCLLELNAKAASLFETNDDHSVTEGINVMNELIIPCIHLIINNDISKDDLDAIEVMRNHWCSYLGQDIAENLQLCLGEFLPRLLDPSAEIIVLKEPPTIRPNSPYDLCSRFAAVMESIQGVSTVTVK
Summary of the method: as §1

Measured: log2 ratio of Biotin-Ahx-Ub-VS probe labelling

Chain of USP24 (Q9UPU5 whole entry): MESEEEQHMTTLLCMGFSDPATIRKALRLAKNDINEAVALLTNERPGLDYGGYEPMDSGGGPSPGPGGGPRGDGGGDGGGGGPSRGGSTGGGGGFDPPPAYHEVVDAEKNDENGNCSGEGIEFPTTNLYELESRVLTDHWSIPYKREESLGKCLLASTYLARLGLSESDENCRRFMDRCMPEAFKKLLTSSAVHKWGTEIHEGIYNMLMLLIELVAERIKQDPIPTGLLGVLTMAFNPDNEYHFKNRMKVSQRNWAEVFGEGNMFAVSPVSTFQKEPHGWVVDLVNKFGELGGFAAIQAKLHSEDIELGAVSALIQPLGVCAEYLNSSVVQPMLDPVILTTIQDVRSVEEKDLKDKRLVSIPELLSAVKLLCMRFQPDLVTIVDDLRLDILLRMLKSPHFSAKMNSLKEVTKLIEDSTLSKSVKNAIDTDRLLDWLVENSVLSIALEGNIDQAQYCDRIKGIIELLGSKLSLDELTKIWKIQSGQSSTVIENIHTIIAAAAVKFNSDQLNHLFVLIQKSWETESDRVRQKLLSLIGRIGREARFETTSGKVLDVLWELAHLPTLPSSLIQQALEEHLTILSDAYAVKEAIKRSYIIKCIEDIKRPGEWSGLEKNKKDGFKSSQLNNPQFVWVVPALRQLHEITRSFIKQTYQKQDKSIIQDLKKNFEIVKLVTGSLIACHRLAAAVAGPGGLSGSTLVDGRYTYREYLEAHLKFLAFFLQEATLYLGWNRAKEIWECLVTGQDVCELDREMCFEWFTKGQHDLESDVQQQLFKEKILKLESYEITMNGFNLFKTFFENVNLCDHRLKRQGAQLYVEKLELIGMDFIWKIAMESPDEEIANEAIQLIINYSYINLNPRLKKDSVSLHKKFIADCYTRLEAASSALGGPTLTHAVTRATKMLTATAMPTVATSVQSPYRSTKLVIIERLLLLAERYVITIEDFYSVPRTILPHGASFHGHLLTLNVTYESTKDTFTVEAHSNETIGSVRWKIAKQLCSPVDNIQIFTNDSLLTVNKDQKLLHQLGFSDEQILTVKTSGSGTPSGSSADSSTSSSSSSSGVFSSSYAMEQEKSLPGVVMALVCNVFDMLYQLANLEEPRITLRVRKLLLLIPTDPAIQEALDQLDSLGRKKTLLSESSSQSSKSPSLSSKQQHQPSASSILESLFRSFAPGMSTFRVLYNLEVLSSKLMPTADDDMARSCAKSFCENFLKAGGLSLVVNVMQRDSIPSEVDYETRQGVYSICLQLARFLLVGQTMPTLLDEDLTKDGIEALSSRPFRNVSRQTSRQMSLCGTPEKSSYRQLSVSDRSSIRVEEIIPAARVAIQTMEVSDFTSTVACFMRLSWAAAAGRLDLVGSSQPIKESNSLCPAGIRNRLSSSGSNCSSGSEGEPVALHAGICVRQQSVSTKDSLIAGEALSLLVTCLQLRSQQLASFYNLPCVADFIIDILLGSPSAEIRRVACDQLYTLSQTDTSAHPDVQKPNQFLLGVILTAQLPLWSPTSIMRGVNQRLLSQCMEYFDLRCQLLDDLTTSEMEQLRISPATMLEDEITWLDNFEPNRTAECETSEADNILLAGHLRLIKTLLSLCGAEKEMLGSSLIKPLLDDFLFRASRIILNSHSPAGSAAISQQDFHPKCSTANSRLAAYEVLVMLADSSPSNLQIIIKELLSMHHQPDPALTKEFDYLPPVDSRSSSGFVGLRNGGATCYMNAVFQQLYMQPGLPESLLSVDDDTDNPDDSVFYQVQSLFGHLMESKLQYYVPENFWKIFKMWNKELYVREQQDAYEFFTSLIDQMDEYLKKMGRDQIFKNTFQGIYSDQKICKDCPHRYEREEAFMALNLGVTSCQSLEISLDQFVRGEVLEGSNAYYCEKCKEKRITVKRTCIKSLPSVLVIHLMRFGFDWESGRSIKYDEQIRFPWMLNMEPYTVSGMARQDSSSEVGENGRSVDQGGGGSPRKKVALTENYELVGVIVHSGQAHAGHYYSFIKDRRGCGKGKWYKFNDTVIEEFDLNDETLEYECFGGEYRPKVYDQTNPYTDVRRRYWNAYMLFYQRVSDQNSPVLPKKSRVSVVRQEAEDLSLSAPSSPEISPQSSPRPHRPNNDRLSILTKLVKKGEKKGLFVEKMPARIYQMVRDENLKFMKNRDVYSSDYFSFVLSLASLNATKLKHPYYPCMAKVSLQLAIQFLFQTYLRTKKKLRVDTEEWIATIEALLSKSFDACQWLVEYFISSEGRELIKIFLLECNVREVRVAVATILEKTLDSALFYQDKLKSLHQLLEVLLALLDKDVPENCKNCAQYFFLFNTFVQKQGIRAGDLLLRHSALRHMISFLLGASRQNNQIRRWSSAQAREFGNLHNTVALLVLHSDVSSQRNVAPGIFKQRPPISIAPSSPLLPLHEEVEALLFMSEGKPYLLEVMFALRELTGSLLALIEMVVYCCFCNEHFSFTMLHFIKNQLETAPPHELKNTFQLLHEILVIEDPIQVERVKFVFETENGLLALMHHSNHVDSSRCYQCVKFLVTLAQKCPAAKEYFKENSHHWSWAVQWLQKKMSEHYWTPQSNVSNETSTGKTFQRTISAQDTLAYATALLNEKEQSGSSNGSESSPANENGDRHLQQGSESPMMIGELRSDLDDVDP

O=C(CCl)Nc1cc(Cl)ccc1C(=O)O
inactive: [1] -0.0222 | [2] 0.0608 | [3] -0.0569 | [4] 0.269 | [5] -0.0169
